# Shown are actives, neighbours in structure and some others; about 9% of the full set was active somewhere.
# HP1b chromo inh – HTS for Inhibitors of HP1-beta Chromodomain Interactions with Methylated Histone Tails; Chromobox protein homolog 1 (Homo sapiens), P83916; AlphaScreen HP1-beta / biotin-H3K9me3 peptide binding; Potency, µM (doses to about 114 µM), inactives show top-dose activity change, negative = inhibition, actives largely listed as inhibitors; 390,000 tested, 0.56% active; AID 540317, 2011; also: nearly all actives have a fitted effect of over 70% in size
#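 AlphaScreen: HP1-beta (50 nM) preformed 30 min with biotin-H3(1-18)K9me3 peptide (50 nM) in PBS pH 7.4, 0.01% Tween-20. Compound added for 30 min at RT, then streptavidin donor/nickel chelate acceptor beads (10 ug/mL) for 30 min.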
# PLK1 PBD inh – qHTS for Inhibitors of PLK1-PDB (polo-like kinase 1 - polo-box domain): Primary Screen; Plk1 PBD binding of FITC phosphopeptide, fluorescence polarization; Potency, µM, without a hit: max response, negative = inhibition, actives largely listed as inhibitors; Serine/threonine-protein kinase PLK1 (Homo sapiens), P53350; 360,000 tested, 2.8% active; also: series mostly up to about 57 µM; % is scaled to controls: 0 for no effect and ±100 for the full control effect; nearly all actives have a fitted effect of over 65% in size
# ALOX12 inh – Primary qHTS assay for inhibitors of human arachidonate 12S-lipoxygenase (ALOX12): Round 2; Polyunsaturated fatty acid lipoxygenase ALOX12 (Homo sapiens), P18054; purified 12hLO, xylenol orange hydroperoxide absorbance; Potency, µM (doses to about 108 µM), for inactives: at the top dose activity change, negative = inhibition, hits mostly inhibitors; 580,000 tested, 1.1% active; also: % is scaled to controls: 0 for no effect and ±100 for the full control effect
# Target sequence (P18054 whole entry, looked up): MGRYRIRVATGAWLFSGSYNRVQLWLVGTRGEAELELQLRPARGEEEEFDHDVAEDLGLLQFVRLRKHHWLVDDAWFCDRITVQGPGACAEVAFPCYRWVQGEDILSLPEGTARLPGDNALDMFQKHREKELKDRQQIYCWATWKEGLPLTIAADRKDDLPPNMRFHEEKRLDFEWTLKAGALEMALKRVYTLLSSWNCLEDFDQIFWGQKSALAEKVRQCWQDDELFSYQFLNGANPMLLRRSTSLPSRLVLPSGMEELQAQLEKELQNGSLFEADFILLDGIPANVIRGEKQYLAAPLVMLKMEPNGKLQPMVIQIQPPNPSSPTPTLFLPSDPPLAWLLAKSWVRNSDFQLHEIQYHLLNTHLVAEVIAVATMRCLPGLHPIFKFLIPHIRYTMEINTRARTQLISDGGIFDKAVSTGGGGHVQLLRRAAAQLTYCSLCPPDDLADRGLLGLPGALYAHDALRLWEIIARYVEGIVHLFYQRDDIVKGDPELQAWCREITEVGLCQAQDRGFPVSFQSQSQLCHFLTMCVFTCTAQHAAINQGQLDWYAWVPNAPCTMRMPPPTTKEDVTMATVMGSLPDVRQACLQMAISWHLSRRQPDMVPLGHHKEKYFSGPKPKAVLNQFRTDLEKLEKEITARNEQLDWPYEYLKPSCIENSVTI
#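 Hydroperoxide product was detected by ferrous iron/xylenol orange as the 573 to 405 nm absorbance ratio. Arachidonic acid at 40 uM (final) was turned over for 30 min at room temperature by 150 nM human 12hLO, pH 7.0 Hepes buffer, after 15 min compound preincubation.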
# G9a block – qHTS Assay for Inhibitors of Histone Lysine Methyltransferase G9a; Histone-lysine N-methyltransferase EHMT2 (Homo sapiens), Q96KQ7; G9a H3K9 monomethylation, AlphaScreen, 2 h; Potency, µM (top dose mostly 102 µM), for inactives: at the highest dose activity, negative = inhibition, usual class: inhibitors; 350,000 tested, 8.8% active; also: % is scaled to controls: 0 for no effect and ±100 for the full control effect; nearly all actives have a fitted effect of over 75% in size
#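 Step 1: enzyme (final 20 nM) with compound, 15 min RT. Step 2: substrate peptide 500 nM and SAM 20 uM, 2 h RT. Step 3: anti-H3K9me1 antibody and AlphaScreen beads, 10 min, then plate read.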
# BAZ2B inh – qHTS Assay for Inhibitors of BAZ2B; Bromodomain adjacent to zinc finger domain protein 2B (Homo sapiens), Q9UIF8; AlphaScreen BAZ2B-H3K14Ac peptide displacement; Potency, µM (highest dose often 114 µM), for the others: top-dose activity change, negative = inhibition, hits mostly inhibitors; 360,000 tested, 4.4% active; also: % is scaled to controls: 0 for no effect and ±100 for the full control effect; nearly all actives have a fitted effect of over 60% in size
#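 Inhibition is scored as reduced AlphaScreen emission. The BAZ2B/b-H3(5-23)K14Ac complex (50 nM each) in PBS pH 7.4, 0.01% Tween-20 meets compound (up to 110 uM) for 30 min at RT before bead addition.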
# JMJD2A Tudor inh – qHTS Assay for Inhibitors of JMJD2A-Tudor Domain; 390,000 tested, 4.4% active; AlphaScreen JMJD2A-Tudor / H3K4me3 peptide binding; Lysine-specific demethylase 4A (Homo sapiens), O75164; Potency, µM (highest dose often 114 µM), inactives show at the highest dose activity change, negative = inhibition, actives largely listed as inhibitors; AID 504339, 2011; also: % is scaled to controls: 0 for no effect and ±100 for the full control effect; nearly all actives have a fitted effect of over 50% in size
# * = called active by the depositor; ? = inconclusive; . = no result shown; ! = not active in a repeat; [ ] = another dose, or the depositor's remark. Calls follow the shape of the dose curve; as a rule, active = well fitted curve in the direction sought with a large enough effect; inconclusive = small, poorly fitted or top-dose-only effect, or another doubt; inactive = no such curve, though single readings can be large; an effect the other way counts as inactive or inconclusive. Potency is read from the fitted curve at half-maximal effect.
SMILES,HP1b chromo inh,PLK1 PBD inh,ALOX12 inh,G9a block,BAZ2B inh,JMJD2A Tudor inh
COc1ccc(-c2nnc(C[C@@H]3C[C@@H](C(C)C)[C@H](CN4CCC(O)CC4)C=C3C)o2)cc1,.,.,-56%,.,.,.
CCc1c(C)sc(NC(=O)Cc2ccccc2Cl)c1C#N,.,.,-6%,.,.,.
Cn1c(C(=O)N2CCC(C(=O)NCCc3ccccc3)CC2)cc2sccc21,18%,.,-22%,-11%[59 µM],-10%,-3%
COc1cc(CN2CCN(S(=O)(=O)c3ccc(F)cc3)CC2)cc(OC)c1OC,?,-12%,?,7.9µM*!,5%,7.9µM*
C=C(C)CNC(=S)N/N=C(\C)c1cccc(NC(C)=O)c1,7%,-7%,?,9%,-11%,-19%
O=C(NCc1ccco1)Nc1ccccc1Cl,16%,2%,0%,6%[12.7 µM],5%,-18%
Cn1ncc(S(=O)(=O)Cc2ccccc2)c(Cl)c1=O,-25%,3.4µM*,14µM*,.,?,-28%
O=C(CCC1N=C2c3ccccc3N=C(SCc3cccc(F)c3)N2C1=O)NCc1cccs1 (configuration not stated),-2%,.,2%,-2%[59 µM],-6%,79µM*
Cc1oc(-c2ccccc2)cc1C(=O)Nc1cccc(/C=C/C(=O)O)c1,?,21µM*,-12%,-50%,45µM*,?
CCOC(=O)CCCCC(=O)c1[nH]c(=O)[nH]c1C[n+]1ccc(C)cc1,23%,2%,-15%,45µM*,?,-15%
CCOC(=O)c1c(C)n(C)c2cc(Br)c(OC)cc12,42%,0%,-7%,12%,10%,8%
O=c1[nH]c(-c2ccncc2)nc2ccccc12,?,5.3µM*,-27%,8.9µM*,-8%,?
CC(NC(=O)c1ccccc1Cl)C(=O)NCc1cccs1 (configuration not stated),11%,-7%,-7%,-37%,20%,-19%
COc1ccc(NC2=Nc3cccc4cccc2c34)cc1,?,17%,-11%,?,35µM*,45µM*
NNC(=O)c1[nH]c2ccc([N+](=O)[O-])cc2c1-c1ccccc1,22%,-8%,24%,?,-15%,-29%
CCc1ccc(S(=O)(=O)/N=C2/C=C(Sc3ncn[nH]3)C(=O)c3ccccc32)cc1,?,1.5µM*,.,1.4µM*,45µM*,4µM*
O=C(N/N=C/c1ccco1)Nc1ccccc1,0%,-3%,-5%,79µM*,2%,-10%
CC(=O)NC(=S)NNC(=O)C(c1ccccc1)c1ccccc1,24%,-13%,-20%,11µM*,7%,?
Cc1cc(C)cc(NC(=S)NCc2ccc3c(c2)OCO3)c1,7%,-1%,?,.,.,-26%
CCCSc1c(C(C)C)cnc2c1c(=O)n(C)c(=O)n2C,.,.,-25%,.,.,.
Cc1ccccc1OC(C)C(=O)Nc1ccc(S(=O)(=O)Nc2nccs2)cc1 (configuration not stated),15%,-9%,-43%,50µM*,-24%,-18%
O=C(Nc1ccccc1)Nc1nncs1,5%,30µM*,-7%,-8%,-14%,-8%[11.4 µM]
Oc1c(Br)cc(Br)c(/C=N/n2c(-c3ccccc3)n[nH]c2=S)c1Br,?,12µM*,18µM*,.,50µM*,7.9µM*
O=C(Nc1cccc(C(F)(F)F)c1)c1cccnc1NCCc1ccccc1,171%,0%,?,54%[59 µM],73%,101%
CCOC(=O)C(CC)n1cnc2c(nnn2-c2ccc(OC)cc2)c1=O (configuration not stated),23%,0%,-3%,20%[59 µM],12%,-7%
SMILES,HP1b chromo inh,PLK1 PBD inh,ALOX12 inh,G9a block,BAZ2B inh,JMJD2A Tudor inh
O=C(O)c1ccc([N+](=O)[O-])c(CS(=O)(=O)c2ccc(Cl)cc2)c1,80%,-10%,-5%,-45%,?,-9%
COc1cc(CNCc2cccnc2)ccc1OCC(=O)NC1CCCCC1,10%,-16%,54%,-44%[59 µM],-15%,-9%
O=C(COC(=O)c1c(F)cccc1F)Nc1ccccc1OC(F)F,13%,-9%,3%,5%,1%,4%
O=C(C(=O)N1CCN(CCN2CCOCC2)CC1)c1ccccc1,.,-17%,0%,.,.,.
COc1ccc2c(C)c(CCC(=O)N3CCOCC3)c(=O)oc2c1,.,.,22%,.,.,.
Cc1cccc(C)c1NC(=O)Cn1c(=O)n(CCC(=O)NCc2ccccc2Cl)c(=O)c2sccc21,38%,.,?,-2%[59 µM],-36%,2%
COC(=O)C1Cc2c([nH]c3ccccc23)C(C(C)C)N1 (configuration not stated),20%,1%,.,45µM*,-13%,-2%
O=c1[nH]c(=S)[nH]c2sccc12,?,15µM*,8.9µM*,10µM*,-29%,3.5µM*
CCOC(=O)c1nn(-c2ccc(C)cc2)c(=O)cc1OCC(=O)Nc1ccc(OC)cc1,23%,-18%,?,-21%,-5%,-35%
CC(C)N(CC#CCC(O)(c1ccccc1)c1ccccc1)C(C)C,5%,0%,5%,6%,4%,-17%
OCCCCCNc1ncnc2ccccc12,43%,-3%,343%,28%[59 µM],-3%,1%
COc1ccc(/C=N/N2C(=O)C3C4C=CC(C4)C3C2=O)cc1[N+](=O)[O-] (configuration not stated),22%,1%,5%,-24%,?,-13%
CCOC(=O)c1sc(NC(=O)c2cc(CC)on2)c(C(=O)OCC)c1C,50%,.,-10%,-3%[59 µM],3%,4%
